Records with an inconclusive call do not appear. Active and inactive are the calls of the source. Unless noted, calls follow the shape of the dose curve; as a rule, active = well fitted curve in the direction sought with a large enough effect; inconclusive = small, poorly fitted or top-dose-only effect, or another doubt; inactive = no such curve, though single readings can be large; an effect the other way counts as inactive or inconclusive.

A short description of assay [1]: Validation screen for small molecules that induce genotoxicity in human embryonic kidney (HEK293T) cells expressing luciferase-tagged ELG1 (AID 493106). Also: 0% is about no effect. In outline: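 Reporter-gene quantitative HTS in HEK293T cells carrying luciferase-tagged ELG1, whose level climbs under genotoxic stress. Compound exposure lasts 16 hr at 37 °C before luciferase detection.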
In assay [2] the target is ATPase family AAA domain-containing protein 5 (Homo sapiens) (UniProt Q96QE3). Description: Validation screen for small molecules that inhibit ELG1-dependent DNA repair in human embryonic kidney (HEK293T) cells expressing luciferase-tagged ELG1 (AID 493107).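 Also: cells co-treated with the DNA-damaging agent 5-fluorouridine alongside compound; series mostly up to about 46 µM; % is scaled to controls: 0 for no effect and ±100 for the full control effect; inhibitors lower the ELG1-luciferase luminescence signal; nearly all actives have a fitted effect of over 70% in size.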 The procedure, abridged: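 Quantitative HTS in HEK293T cells carrying luciferase-tagged ELG1, stimulated with 5-fluorouridine alongside compound for 16 hr. Loss of luciferase signal marks inhibition of ELG1 response.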

In assay [3] the target is Thyrotropin-releasing hormone receptor (Homo sapiens) (UniProt P34981). Description: qHTS for Small Molecule Agonists and Allosteric Enhancers of Human TRH Receptor: Validation Screen for Agonists (AID 493127;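 active = calcium activation more than 3 SD above the typical response in the agonist read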;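 also: intracellular calcium rise by fluo-8 fluorescence before TRH EC20 addition; 0% is about no effect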). The conditions noted are these: TRH receptor agonist cell assay; at 2 µM; stronger effect = higher value. The procedure, abridged: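 Gq-coupled calcium mobilization in TRHR cells after compound addition, monitored kinetically with fluo-8 dye on an FDSS reader.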
Background: In qHTS, concentration-response curves come from the screen itself.

Assay [4] can be described thus: Nrf2 qHTS screen for inhibitors: Validation (AID 493153; active = well fitted inhibition curve with a large enough effect in the main read-out, with a control signal flat, not every such curve was filed as active). To be noted: Potency: luciferase luminescence; viability change: measured here: cytotoxicity max response. The procedure, abridged:
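Dose-response validation uses reporter A549 cells with firefly luciferase under an antioxidant response element. Compounds stay on cells 18-24 h at 37°C, and luminescence indicates Nrf2-driven transcription.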

The nature of assay [5]: qHTS for Inhibitors of Cell Surface uPA Generation: Validation Assay (AID 493164).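 Also: RAW 264.7 macrophage cells exposed to compound for 18 h; 0% is about no effect.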 In outline:
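RAW 264.7, 4000 cells/well, o/n plating; cpd 7-pt 1:5 dilution 2.45 nM–38.3 uM final; 18 h, 37 C/5% CO2; ATP-Lite, 5 s luminescence exposure.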

Assay [6] concerns the target Galactokinase (Homo sapiens) (UniProt P51570). Description: qHTS Validation Assay for Inhibitors of Human Galactokinase (GALK) (AID 493189). Also: 0% is about no effect. In outline: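 5 nM GALK / 100 uM galactose / 35 uM ATP, 20 mM HEPES pH8.0, 5 mM MgCl2, 60 mM NaCl, 1 mM DTT, 0.01% BSA (final). RT 1 h; Kinase-Glo Plus luminescence.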
The nature of assay [7]: Validation screen for small molecules that induce DNA re-replication in SW480 colon adenocarcinoma cells (AID 504364). Also: 0% is about no effect. The procedure, abridged: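 Cells are treated 48 hr with test compound, stained 40 min with Hoechst at 37 C, and scanned for nuclear fluorescence; compounds inducing re-replication increase nuclei with elevated intensity.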
Assay [8] concerns the target Peptidyl-prolyl cis-trans isomerase NIMA-interacting 1 (Homo sapiens) (UniProt Q13526). In words: qHTS Validation Assay to Find Inhibitors of Pin1 (AID 504536; active = well fitted inhibition curve with a large enough effect in the polarisation, with a control signal flat, not every such curve was filed as active; the % refers to the polarisation;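 also: 0% = full Pin1 enzyme wells and -100% = no-enzyme wells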). The procedure, abridged:
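Fluorescence polarization competition: compounds (titration) displace HiFluor-488-labeled Pin1-1b peptide from Pin1 (0.3 uM final) in pH 7.5 HEPES buffer with DTT, 10 min at room temperature; %Activity normalized to no-enzyme wells, curves fitted.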

The target of assay [9] is phosphoglycerate mutase (Leishmania major) (UniProt Q4Q090). In words: qHTS Validation Assay to Find Inhibitors of Phosphoglycerate Mutase (AID 504548).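 Also: end-point luminescence from Kinase-GloPlus after the PGAM reaction; series mostly up to about 58 µM; % is scaled to controls: 0 for no effect and ±100 for the full control effect.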 In outline:
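Inhibition of L. major PGAM was assessed by Kinase-GloPlus luminescence following a 45-minute room-temperature reaction with enzyme at 1.25nM final.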

The target of assay [10] is Ubiquitin carboxyl-terminal hydrolase 1 (Homo sapiens) (UniProt O94782). In words: Inhibitors of USP1/UAF1: Pilot qHTS (AID 504865).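 Also: rhodamine fluorescence freed from ubiquitin-rhodamine substrate followed over time; top concentration of the series differs between compounds; % is scaled to controls: 0 for no effect and ±100 for the full control effect; nearly all actives have a fitted effect of over 35% in size.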 The procedure, abridged:
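In 50mM HEPES pH 7.8 containing 0.5mM EDTA, 1mM TCEP, 0.1 mg/ml BSA and 0.01% Tween-20, 1nM USP1/UAF1 is exposed to compound for 15 min, then Ub-Rho (150nM final) is added and fluorescence is read over time.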

The nature of assay [11]: qHTS for Inhibitors of ATXN expression: Validation of Cytotoxic Assay (AID 588349).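 Also: cells exposed to compound for 72 hr; % is scaled to controls: 0 for no effect and ±100 for the full control effect.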 The procedure, abridged:
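HEK293, compound dose series, 72 hr / 37 degrees C; viability via CellTiter Glo (intracellular ATP).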

The target of assay [12] is DNA dC->dU-editing enzyme APOBEC-3G (Homo sapiens) (UniProt Q9HC16). In words: qHTS for inhibitors of Vif-A3G interactions: Validation (AID 588379). Also: 0% is about no effect. The procedure, abridged: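 HeLa cells stably expressing Vif and A3G-eYFP, 700 cells/well, incubated overnight at 37 deg C, then exposed to compound overnight at 37 deg C. Inhibition of Vif-mediated degradation read as increased yellow fluorescence (Ex 488/Em 500-530) by laser-scanning cytometry.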

For assay [13], the target named is Phosphoglycerate kinase, glycosomal (Trypanosoma brucei brucei) (UniProt P07378). In words: qHTS Validation Assay to Find Inhibitors of Phosphoglycerate Kinase (AID 504547).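 Also: control wells lack PGK and mark full inhibition.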 In outline: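 PGK activity was coupled to GAPDH (100nM final), which generates the unstable substrate 1,3-bisphosphoglycerate in-well. Reactions ran 60 minutes at room temperature in 100mM TEA pH 7.6, 5mM MgCl2, 0.01% Tween-20, then Kinase-Glo Plus luminescence was read.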

Assay [14] is described as follows: qHTS for Inhibitors of ATXN expression: Validation (AID 588378). Also: series mostly up to about 57 µM; % is scaled to controls: 0 for no effect and ±100 for the full control effect; nearly all actives have a fitted effect of over 75% in size. In outline: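 Compounds were pinned onto attached HEK293 cells carrying an ATXN2-firefly luciferase construct and incubated 24 hrs at 37 degrees C. Each well then received a fluorescent viability reagent followed by luciferase substrate for end-point luminescence.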
The target in assay [15] is ATP-dependent 6-phosphofructokinase (Trypanosoma brucei brucei) (UniProt O15648). Description: qHTS Assay to Find Inhibitors of T. brucei phosphofructokinase: hit validation (AID 492961). Also: series mostly up to about 51 µM; % is scaled to controls: 0 for no effect and ±100 for the full control effect. In outline:
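Luminescence from ADP-Glo reports ADP generated as T. brucei PFK (1.25 nM) phosphorylates 0.5 mM fructose-6-phosphate using 0.1 mM ATP. Reactions ran 45 min at room temperature, pH 8.0.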

The target in assay [16] is Estrogen receptor (Homo sapiens) (UniProt P03372). In words: qHTS assay for small molecule agonists of estrogen receptor alpha signaling (AID 588514; calls by dose curve;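 also: 0% = vehicle only and 100% = reference agonist; nearly all actives have a fitted effect of over 70% in size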). The procedure, abridged:
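Reporter-gene assay. […] controls beta-lactamase in HEK 293 GripTite cells; after 18 hrs with compound, CCF4 substrate is added for 2 hrs and fluorescence is read.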

In assay [17] the target is Bile acid receptor (Homo sapiens) (UniProt Q96RI1). In words: qHTS assay for small molecule antagonists of farnesoid X receptor signaling (AID 588526; calls by dose curve; also: % is scaled to controls: 0 for no effect and ±100 for the full control effect). The procedure, abridged: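 Antagonist mode: titrated compounds tested against chenodeoxycholic acid stimulation (normalized to 50 uM CDCA and DMSO) in GeneBLAzer HEK293T cells for 16 h. Beta-lactamase read by CCF4 fluorescence; IC50 from Hill fits.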

Assay [18] deals with Estrogen receptor (Homo sapiens) (UniProt P03372). Description: qHTS assay for small molecule antagonists of estrogen receptor alpha signaling (AID 588513; active = well fitted curve in the direction sought with a large enough effect in the signal ratio, with a control signal flat, not every such curve was filed as active; the % refers to the signal ratio; also: % is scaled to controls: 0 for no effect and ±100 for the full control effect). The procedure, abridged: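 Fluorescence from CCF4 substrate after 2 h at room temperature gave reporter activity; cells had been exposed to compound and 0.5nM 17-beta-estradiol for 18 h at 37 C. Hill-equation fitting yielded IC50 and maximal response.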
Estrogen receptor (Homo sapiens), sequence (P03372 whole entry, looked up): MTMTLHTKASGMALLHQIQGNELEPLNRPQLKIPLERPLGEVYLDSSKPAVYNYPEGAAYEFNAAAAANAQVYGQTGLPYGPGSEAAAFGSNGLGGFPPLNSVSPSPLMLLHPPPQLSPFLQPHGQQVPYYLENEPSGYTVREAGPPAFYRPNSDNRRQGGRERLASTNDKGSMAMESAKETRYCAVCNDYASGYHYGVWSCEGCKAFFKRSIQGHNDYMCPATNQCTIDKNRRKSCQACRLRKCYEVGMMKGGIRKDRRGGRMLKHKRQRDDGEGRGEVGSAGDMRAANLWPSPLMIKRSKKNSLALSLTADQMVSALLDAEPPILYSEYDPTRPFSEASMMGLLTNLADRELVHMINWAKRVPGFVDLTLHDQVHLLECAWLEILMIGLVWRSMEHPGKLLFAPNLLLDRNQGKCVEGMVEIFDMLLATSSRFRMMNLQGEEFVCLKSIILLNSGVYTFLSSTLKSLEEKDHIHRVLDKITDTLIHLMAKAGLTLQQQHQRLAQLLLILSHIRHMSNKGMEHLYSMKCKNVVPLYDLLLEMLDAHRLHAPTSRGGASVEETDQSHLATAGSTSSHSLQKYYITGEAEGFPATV

Ubiquitin carboxyl-terminal hydrolase 1 (Homo sapiens), sequence (O94782 whole entry, looked up): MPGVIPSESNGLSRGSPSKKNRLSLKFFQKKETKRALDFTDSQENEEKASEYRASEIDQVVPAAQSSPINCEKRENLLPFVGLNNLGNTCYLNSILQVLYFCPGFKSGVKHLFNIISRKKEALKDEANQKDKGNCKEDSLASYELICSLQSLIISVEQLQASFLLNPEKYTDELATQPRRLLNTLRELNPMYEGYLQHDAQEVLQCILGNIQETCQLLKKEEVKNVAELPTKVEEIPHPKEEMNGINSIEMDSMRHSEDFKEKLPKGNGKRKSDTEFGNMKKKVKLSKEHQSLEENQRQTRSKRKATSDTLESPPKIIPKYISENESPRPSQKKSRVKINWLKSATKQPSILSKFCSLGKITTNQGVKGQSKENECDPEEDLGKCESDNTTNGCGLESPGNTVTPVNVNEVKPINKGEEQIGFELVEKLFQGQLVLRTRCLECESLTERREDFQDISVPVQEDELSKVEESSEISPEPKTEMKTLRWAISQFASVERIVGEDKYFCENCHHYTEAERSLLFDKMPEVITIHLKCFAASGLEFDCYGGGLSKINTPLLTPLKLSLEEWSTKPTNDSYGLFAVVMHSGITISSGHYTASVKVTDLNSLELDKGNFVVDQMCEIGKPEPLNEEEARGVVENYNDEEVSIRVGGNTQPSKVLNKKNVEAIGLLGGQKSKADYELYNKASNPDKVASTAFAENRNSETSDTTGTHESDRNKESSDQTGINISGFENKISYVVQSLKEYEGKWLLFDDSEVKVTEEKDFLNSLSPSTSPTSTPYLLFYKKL
Bile acid receptor (Homo sapiens), sequence (Q96RI1 whole entry, looked up): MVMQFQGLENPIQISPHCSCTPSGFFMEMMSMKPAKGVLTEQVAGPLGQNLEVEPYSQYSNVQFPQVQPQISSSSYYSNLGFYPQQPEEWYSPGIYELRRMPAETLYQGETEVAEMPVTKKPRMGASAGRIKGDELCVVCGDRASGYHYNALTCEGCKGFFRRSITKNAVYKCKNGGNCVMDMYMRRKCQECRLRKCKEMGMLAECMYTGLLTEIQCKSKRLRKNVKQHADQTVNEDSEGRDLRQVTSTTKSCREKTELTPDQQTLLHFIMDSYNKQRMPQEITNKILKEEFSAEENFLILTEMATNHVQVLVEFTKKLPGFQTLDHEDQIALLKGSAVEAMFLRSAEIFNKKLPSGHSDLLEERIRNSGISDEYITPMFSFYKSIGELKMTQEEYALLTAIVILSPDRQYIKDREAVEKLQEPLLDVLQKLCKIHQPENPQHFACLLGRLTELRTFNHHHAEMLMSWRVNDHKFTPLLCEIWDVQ
phosphoglycerate mutase (Leishmania major), sequence (Q4Q090 1-553): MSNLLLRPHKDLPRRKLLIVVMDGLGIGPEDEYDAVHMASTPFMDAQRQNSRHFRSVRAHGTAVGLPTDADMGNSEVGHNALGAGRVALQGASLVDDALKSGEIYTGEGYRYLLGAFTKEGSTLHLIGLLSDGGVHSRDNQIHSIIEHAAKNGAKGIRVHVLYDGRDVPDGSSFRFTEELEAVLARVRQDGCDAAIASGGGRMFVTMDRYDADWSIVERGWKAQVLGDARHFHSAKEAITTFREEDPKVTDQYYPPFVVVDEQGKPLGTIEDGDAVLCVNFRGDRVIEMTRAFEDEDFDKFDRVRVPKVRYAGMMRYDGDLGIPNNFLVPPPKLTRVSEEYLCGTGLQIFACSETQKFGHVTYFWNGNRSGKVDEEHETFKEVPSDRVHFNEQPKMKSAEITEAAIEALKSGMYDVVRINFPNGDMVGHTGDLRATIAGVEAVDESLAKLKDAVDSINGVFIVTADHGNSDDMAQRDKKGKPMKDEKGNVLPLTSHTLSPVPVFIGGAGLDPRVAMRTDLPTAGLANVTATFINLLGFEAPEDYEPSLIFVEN
Peptidyl-prolyl cis-trans isomerase NIMA-interacting 1 (Homo sapiens), sequence (Q13526 whole entry, looked up): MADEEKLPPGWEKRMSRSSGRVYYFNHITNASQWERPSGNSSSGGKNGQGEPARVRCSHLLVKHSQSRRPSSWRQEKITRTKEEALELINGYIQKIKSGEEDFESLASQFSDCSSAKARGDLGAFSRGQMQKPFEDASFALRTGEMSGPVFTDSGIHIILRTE
Thyrotropin-releasing hormone receptor (Homo sapiens), sequence (P34981 whole entry, looked up): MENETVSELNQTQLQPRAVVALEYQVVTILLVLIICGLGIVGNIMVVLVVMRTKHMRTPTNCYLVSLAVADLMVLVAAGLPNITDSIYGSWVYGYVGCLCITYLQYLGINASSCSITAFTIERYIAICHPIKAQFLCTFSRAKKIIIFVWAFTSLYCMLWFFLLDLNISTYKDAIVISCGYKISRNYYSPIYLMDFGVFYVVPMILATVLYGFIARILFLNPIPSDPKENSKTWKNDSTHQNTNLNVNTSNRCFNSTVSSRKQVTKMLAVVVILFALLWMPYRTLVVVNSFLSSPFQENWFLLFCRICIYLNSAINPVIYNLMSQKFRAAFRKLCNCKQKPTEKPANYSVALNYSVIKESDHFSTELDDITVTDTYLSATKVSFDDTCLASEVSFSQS
Galactokinase (Homo sapiens), sequence (P51570 whole entry, looked up): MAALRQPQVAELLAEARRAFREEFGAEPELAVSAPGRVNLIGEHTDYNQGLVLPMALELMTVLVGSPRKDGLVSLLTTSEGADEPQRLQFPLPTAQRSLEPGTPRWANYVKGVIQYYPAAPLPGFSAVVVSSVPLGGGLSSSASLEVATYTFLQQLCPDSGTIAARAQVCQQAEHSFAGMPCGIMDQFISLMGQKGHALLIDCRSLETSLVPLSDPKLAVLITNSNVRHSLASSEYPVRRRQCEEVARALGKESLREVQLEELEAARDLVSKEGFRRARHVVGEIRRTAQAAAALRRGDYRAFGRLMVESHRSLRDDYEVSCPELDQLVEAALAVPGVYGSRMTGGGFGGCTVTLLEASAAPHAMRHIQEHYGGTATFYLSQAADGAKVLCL
Phosphoglycerate kinase, glycosomal (Trypanosoma brucei brucei), sequence (P07378 whole entry, looked up): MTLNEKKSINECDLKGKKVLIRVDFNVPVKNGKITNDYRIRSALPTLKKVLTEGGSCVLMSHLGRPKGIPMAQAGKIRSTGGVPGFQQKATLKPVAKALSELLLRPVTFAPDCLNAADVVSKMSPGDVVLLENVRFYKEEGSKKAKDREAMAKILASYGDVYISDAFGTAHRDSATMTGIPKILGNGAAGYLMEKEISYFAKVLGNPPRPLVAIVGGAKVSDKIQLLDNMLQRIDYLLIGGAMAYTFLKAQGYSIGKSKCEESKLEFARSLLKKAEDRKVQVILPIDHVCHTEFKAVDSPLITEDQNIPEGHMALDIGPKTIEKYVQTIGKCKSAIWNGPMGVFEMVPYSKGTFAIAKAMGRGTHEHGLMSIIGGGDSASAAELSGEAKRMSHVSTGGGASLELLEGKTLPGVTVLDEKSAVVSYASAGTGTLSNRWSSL
DNA dC->dU-editing enzyme APOBEC-3G (Homo sapiens), sequence (Q9HC16 whole entry, looked up): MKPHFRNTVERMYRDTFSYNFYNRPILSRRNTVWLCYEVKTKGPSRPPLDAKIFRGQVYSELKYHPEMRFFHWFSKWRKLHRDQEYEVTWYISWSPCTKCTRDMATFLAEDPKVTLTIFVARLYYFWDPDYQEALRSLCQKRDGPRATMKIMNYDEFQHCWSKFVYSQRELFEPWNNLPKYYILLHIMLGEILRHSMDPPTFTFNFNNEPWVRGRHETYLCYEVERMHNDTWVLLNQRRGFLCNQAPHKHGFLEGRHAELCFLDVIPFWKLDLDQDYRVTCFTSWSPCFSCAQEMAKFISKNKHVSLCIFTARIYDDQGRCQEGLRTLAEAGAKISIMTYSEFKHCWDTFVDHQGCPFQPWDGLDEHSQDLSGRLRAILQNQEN
ATP-dependent 6-phosphofructokinase (Trypanosoma brucei brucei), sequence (O15648 whole entry, looked up): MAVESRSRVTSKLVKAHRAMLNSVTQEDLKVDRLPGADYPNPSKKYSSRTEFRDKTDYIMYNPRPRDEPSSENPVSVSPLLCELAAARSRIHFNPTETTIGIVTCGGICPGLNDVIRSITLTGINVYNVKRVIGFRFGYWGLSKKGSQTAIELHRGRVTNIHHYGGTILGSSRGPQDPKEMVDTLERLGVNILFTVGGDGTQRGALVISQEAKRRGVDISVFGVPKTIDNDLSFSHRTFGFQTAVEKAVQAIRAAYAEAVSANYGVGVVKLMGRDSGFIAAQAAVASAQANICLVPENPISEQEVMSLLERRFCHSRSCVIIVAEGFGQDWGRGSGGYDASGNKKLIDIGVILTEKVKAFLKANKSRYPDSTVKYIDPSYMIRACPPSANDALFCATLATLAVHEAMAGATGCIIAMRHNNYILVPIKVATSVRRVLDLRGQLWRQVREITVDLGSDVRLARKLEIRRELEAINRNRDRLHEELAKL

With `CN(C)CC/C=C1\c2ccccc2COc2ccccc21`, the Potency entry in assay [1], in [2], in assay [4], in assay [10] and in assay [11] was “inactive” in each case. Also, the activation in assay [3] was 2.94% (inactive). Also, the viability change in assay [4] stood at 10.6%. Also, the compound was called inactive in [5], in [6], in assay [7], in assay [8], in assay [9] and in [12].
`CC(C)(C)NCC(O)c1cc(O)cc(O)c1` (centres undefined): the Potency result in [1], in assay [2], in assay [4], in assay [10], in assay [11] and in assay [14] was “inactive” throughout. In addition, the activation in [3] was 0.438% (inactive). For the same compound, in assay [4], the viability change was 2.92%. The compound was classed as inactive in [6], in assay [7], in [8], in assay [13] and in assay [9].
Consider `NC(=Nc1ccccc1)Nc1ccccc1`, for which the result in assay [15] and in assay [17] was inactive. Further, the Potency entry in assay [10] and in [16] was “inactive” in each case.
`CN=C(NC#N)NCCSCc1nc[nH]c1C`: the Potency entry in assay [1], in assay [2], in assay [10], in assay [11], in [14] and in assay [16] was “inactive” throughout. Moreover, in assay [3], the activation is 1.12% (inactive). In addition, the call in [5], in assay [6], in assay [7], in [8], in [9] and in assay [12] was inactive. Moreover, the compound was called inactive in assay [18] and in [17].
Take `CCN(Cc1ccncc1)C(=O)C(CO)c1ccccc1` (centres undefined): the Potency result in assay [1], in assay [2], in assay [4], in assay [10] and in assay [11] was “inactive” each time. Also, the activation in [3] is 0.375% (inactive). For the same compound, the viability change in assay [4] was -1.19%. Further, the outcome in assay [5], in assay [6], in assay [7], in assay [8], in assay [13] and in [9] was inactive.
With `COCCCC/C(=N\OCCN)c1ccc(C(F)(F)F)cc1`, the Potency entry in assay [1], in assay [2], in assay [4], in assay [10] and in assay [11] was “inactive” throughout. Moreover, the viability change in assay [4] came to 9.56%. Moreover, the result in [5], in assay [6], in [7], in assay [8], in assay [13] and in assay [9] was inactive.
Turning to `Nc1c2c(nc3ccccc13)CCCC2O` (centres undefined), the Potency result in assay [1], in [2], in assay [10] and in assay [11] was “inactive” each time. Further, the activation in assay [3] is 1.62% (inactive). Moreover, the compound was classed as inactive in [5], in assay [6], in assay [7], in [8], in [13] and in [9].
As to `CC(C)NCC(O)c1cc(O)cc(O)c1` (centres undefined), the Potency entry in assay [1], in assay [2], in assay [4], in assay [10], in [11] and in [14] was “inactive” in each case. Further, the viability change in assay [4] worked out at 7.12%. Also, the result in assay [5], in [6], in assay [7], in assay [8], in assay [13] and in assay [9] was inactive.
For the compound `CC(C)COCC(CN(Cc1ccccc1)c1ccccc1)N1CCCC1` (centres undefined), the Potency entry in assay [1], in assay [10], in assay [11] and in [14] was “inactive” throughout. Moreover, the outcome in [6], in [7], in assay [8], in assay [13] and in assay [9] was inactive.
For the compound `CCN(CC)CC(=O)Nc1c(C)cccc1C`, the Potency result in assay [1], in assay [2], in assay [4] and in assay [11] was “inactive” in each case. In addition, the viability change in assay [4] is -7.11%. Besides, the compound was classed as inactive in assay [5], in assay [6], in assay [7], in assay [8], in assay [13] and in assay [9].
